Structures are written as SMILES. The whole screen tested about 59,000 compounds, of which about 6,500 (11%) were called active. Roughly 15% stayed inconclusive and do not appear here. The sample holds actives, similar compounds and a random draw of the others, so the mix is not that of the screen. No stated cut-off is given here; in the data, active means max dye-equivalent concentration above about 10 nM; inconclusive means mostly about 1.1 nM to 9.6 nM; inactive means weaker than that.

A short description of this experiment: qHTS Assay for Spectroscopic Profiling in A350 Spectral Region. The note with it: Compound autofluorescence, 340/450 nm, Alexa 350 dye-equivalents; hits give high values. On the technique in general: In qHTS, concentration-response curves come from the screen itself.
For the compound `O=c1[nH]c(-c2cccs2)nc2ccccc12`, the max dye-equivalent concentration entry is “inactive”.

In the case of `O=C(CSc1nc2[nH]ncc2c(=O)n1-c1ccccc1)N1CCCc2ccccc21`, the max dye-equivalent concentration result is “inactive”. With `CCc1nnc(NC(=O)CSc2nnc(Cc3ccccc3)n2-c2ccc(OC)cc2)s1` the entry was “inactive”. With `COc1ccccc1Nc1ncnc2c1oc1ccccc12` the figure was 84 nM (active); with `O=C(OCCN1CCOCC1)C1(c2ccccc2)CCCCC1`, “inactive”.

For the compound `CCOC(=O)CSc1nc2c(c(=O)n(Cc3ccccc3Cl)c(=O)n2C)n1C`, the max dye-equivalent concentration entry was “inactive”.

Consider `Cc1cccc(N=C2NC(=O)CS2)c1C`, for which the max dye-equivalent concentration result was “inactive”.

With `Cc1nc(Nc2ccc3c(c2)OCCO3)c2nnn(Cc3ccccc3Cl)c2n1`, the max dye-equivalent concentration was 980 nM (active). For `CCCn1c(SCC(N)=O)nnc1C(C)C` the value was “inactive”; for `COc1cccc2cc(C(C)N(CCCN3CCOCC3)C(=O)Nc3ccc(Cl)cc3)oc12` (stereo not drawn), “inactive”; for `CCOC(=O)C1CCCCN1Cc1ccc(OC)c(OC)c1OC` (stereo not drawn), “inactive”.

In the case of `O=c1cc(-c2ccc(O)c(O)c2)oc2cccc(O)c12`, the max dye-equivalent concentration result is “inactive”.

Take `Cn1c(=O)c2c(nc(NCCc3ccccc3)n2Cc2ccccc2)n(C)c1=O`: the max dye-equivalent concentration result is “inactive”. With `Cc1ccc(S(=O)(=O)N2CCOCC2)cc1C(=O)NCc1ccc(F)cc1` the entry was “inactive”. With `CCOc1cccc(NC(=O)CC#N)c1` the entry was “inactive”; with `CCCS(=O)(=O)N1CCN(C(=O)c2cccs2)CC1`, “inactive”; with `CN(C)c1ccnc2sc3c(=O)n(Cc4ccccc4)cnc3c12`, 32 nM (active). Regarding `Oc1ccccc1CNCc1ccccc1O`, the max dye-equivalent concentration entry is “inactive”. For the compound `COc1ccc(-c2cc(C(=O)NC(C(=O)O)C(C)C)c(C)o2)cc1OC` (stereo not drawn), the max dye-equivalent concentration entry is “inactive”.

In the case of `COc1cc(C2C(C(=O)c3ccc(C)o3)=C(O)C(=O)N2Cc2cccnc2)ccc1O` (stereo not drawn), the max dye-equivalent concentration entry was “inactive”. With `CCC1=C(C(=O)OC)C(c2cc(OC)ccc2OC)C(C#N)=C(N)O1` (stereo not drawn) the entry was “inactive”; with `C=C(C)Cn1c(SCC(=O)NCc2ccco2)nc2sc3c(c2c1=O)CCC3`, “inactive”; with `COc1ccc(-n2c(SCC(=O)OC(C)C)nnc2-c2ccccn2)cc1`, “inactive”. For `O=C(NC1CCCCC1)c1ccc2c(=O)n(CC3CCCO3)c(=O)[nH]c2c1` (stereo not drawn) the value was 15 nM (active); for `COc1cc(C2C3C(=O)N(c4ccccc4)C(=O)C3ON2c2ccccc2)ccc1O` (stereo not drawn), “inactive”; for `CCOc1ccc2nc(N3CCCN(C(=O)Nc4ccccc4C)CC3)c(C#N)cc2c1`, 16 nM (active). For `CCN(CC)S(=O)(=O)c1cccc(C(=O)Nc2cc(C)nn2-c2nc(C)cc(C)n2)c1` the value was “inactive”. For `ClC(Cl)(Cl)C(N1CCN(c2ccccc2)CC1)N1CCN(c2ccccc2)CC1`, the max dye-equivalent concentration entry is “inactive”. For `CCc1ccc(-c2nnn(Cc3nn[nH]n3)n2)cc1` the value was “inactive”; for `CCCn1c(=O)c2[nH]c(C3CCCC3)nc2n(CCC)c1=O`, “inactive”; for `Cc1nc(-c2ccc(NC(=O)c3cccs3)cc2)cs1`, 280 nM (active). For `O=C(OCC(=O)N1CCN(C(=O)c2ccco2)CC1)c1ccccc1Cc1ccccc1` the value was “inactive”; for `CCC(=O)c1ccc(OCC(O)CN2CC(C)OC(C)C2)cc1` (stereo not drawn), “inactive”.

For the compound `Cc1ccc(C2(c3ccc(C)cc3)NC(=O)N(Cc3c(C)noc3C)C2=O)cc1`, the max dye-equivalent concentration entry is “inactive”. With `CCOc1ccc(OCC)c(NC(=O)C2CCN(S(=O)(=O)c3c(C)noc3C)CC2)c1` the entry was “inactive”. With `CCOC(=O)N1CCN(C(=O)CNC(=O)Cc2ccc(Cl)cc2)CC1` the entry was “inactive”; with `COc1cc(Cl)c(C)cc1NC(=O)CSc1nnc(-c2cccnc2)n1Cc1ccco1`, “inactive”; with `CC1(C)Cc2c(C#N)c(SCc3nc4ccccc4[nH]3)nc(N3CCOCC3)c2CO1`, 23 nM (active). For `O=c1c2[nH]c3ccc(Cl)cc3c2ncn1Cc1ccccn1` the value was “inactive”; for `O=C(Nc1cccnc1)c1ccc2c(c1)OCO2`, “inactive”. Regarding `COCCn1c(=O)c(-c2ccc(OC)cc2)nc2cnc(Oc3cccc(Cl)c3)nc21`, the max dye-equivalent concentration was 13 nM (active). With `O=C(CSc1nnc(-c2cccnc2)n1Cc1ccco1)c1ccc(Cl)cc1` the entry was “inactive”.

For `COC(=O)C1=C(N)Oc2cc(C)oc(=O)c2C1c1cccnc1` (stereo not drawn), the max dye-equivalent concentration result was “inactive”. Take `CCCOc1ccc(NC(=O)C2CCCNC2=O)cc1` (stereo not drawn): the max dye-equivalent concentration result was “inactive”. With `CC(Nc1nc(N2CCCC2)nc2ccccc12)c1ccccc1` (stereo not drawn) the figure was 170 nM (active); with `CCOC(=O)N1CCN(C(=O)CN(C2CCCCC2)S(C)(=O)=O)CC1`, “inactive”.

Turning to `CC(C)NC(=O)N1CC[C@@]2(CCCN(C(=O)c3cccn3C)C2)C1`, the max dye-equivalent concentration result is “inactive”.

In the case of `CCC(CC)C(=O)Nc1cccc(C(=O)N2CCCC2)c1`, the max dye-equivalent concentration result was “inactive”. On to `Cn1c(NC(=O)c2ccco2)c(-c2ccccc2Cl)c(=O)c2ccccc21`, for which the max dye-equivalent concentration entry was “inactive”. For `COc1ccc(N2CCN(C(c3cc4ccc(C)cc4[nH]c3=O)c3nnnn3C3CCCC3)CC2)cc1` (stereo not drawn) the value was “inactive”; for `CCOC(=O)N1CCC(O)(c2cc(C)c(C)cc2C)CC1`, “inactive”; for `COC(=O)c1ccc(C2NC(=O)NC(C)=C2C(=O)N(C)C)cc1` (stereo not drawn), “inactive”. `CN1CCN(c2nc3c(c(=O)[nH]c(=O)n3C)n2Cc2cccc3ccccc23)CC1`: the max dye-equivalent concentration result was “inactive”. For `N=c1c2c3c(sc2ncn1CCCN1CCOCC1)CCCCC3` the value was “inactive”. For the compound `O=C(CC1Nc2ccccc2NC1=O)Nc1ccccc1` (stereo not drawn), the max dye-equivalent concentration is 100 nM (active). With `CC(C)OC(=O)C(C#N)c1nc2ccccc2nc1N1CCN(Cc2ccccc2)CC1` (stereo not drawn) the entry was “inactive”; with `COc1cc(C(=O)Nc2nccs2)cc(OC)c1OC`, “inactive”.

For `CCOc1ccc(-c2nnc3ccc(SC)nn23)cc1`, the max dye-equivalent concentration is 12 nM (active). For `Cc1nc2ccccc2c(=O)n1CCCn1ccnc1` the value was “inactive”. With `COC(=O)[C@H](Cc1ccccc1)NC(=O)N1CC(C)OC(C)C1` (stereo partly drawn) the entry was “inactive”. For `CC(=O)NCCc1ccc(S(=O)(=O)N(C)C2CCS(=O)(=O)C2)cc1` (stereo not drawn) the value was “inactive”; for `O=C(NCc1ccco1)c1cnn2c(C(F)(F)F)cc(-c3ccco3)nc12`, 300 nM (active); for `O=C(CSc1nc2ccccc2o1)N1CCN(c2ccccc2)CC1`, “inactive”.

With `CCCn1nnc2sc3c(c2c1=O)CCC(C)C3` (stereo not drawn), the max dye-equivalent concentration was 32 nM (active). With `Cc1ccc2nc(NC3=NCN(CCc4ccccc4)CN3)nc(C)c2c1` the entry was “inactive”. For `Cc1nc(N2CCCC2C(=O)O)c2oc3ccccc3c2n1` (stereo not drawn) the value was “inactive”; for `N=C(CC(=O)Nc1ccccn1)c1ccccc1`, “inactive”.

Consider `CCCC(=O)Nc1ccc(Cl)c(NC(=O)c2ccc(Br)o2)c1`, for which the max dye-equivalent concentration entry is “inactive”.

The values above are taken from PubChem BioAssay AID590 (National Center for Advancing Translational Sciences (NCATS), 2007).
